Inconclusive results are not listed. Active and inactive are the calls of the source.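 The calls were made as follows, unless noted: active = inhibition above the screen-wide mean plus 3 SD, about 51%; inactive = the rest.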
Experiments:
[1] = yeast TOR pathway RPL19A-GFP modulators, primary screen, cell-based, S. cerevisiae, multiplex flow cytometry (AID 1862; in the data active = percent of DMSO control GFP below about 86%;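 also: lower values mimic rapamycin by blocking the RPL19A rise seen in DMSO cells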); details: S. cerevisiae RPL19A-GFP strain, flow cytometry fluorescence, 3 h; at 10 µM; stronger effect = lower value
[2] = modulators of MEP2-GFP levels in yeast, primary screen, S. cerevisiae, multiplex flow cytometry (AID 1867;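 active = GFP response, as percent of the DMSO control, above the screen-wide mean plus 3 SD, about 139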;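 also: median GFP channel fluorescence of barcode-gated MEP2-GFP cells measured by flow cytometry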); details: S. cerevisiae MEP2-GFP strain, 3 h, at 10 µM, stronger effect = higher value, 100% means same as DMSO wells
[3] = modulators of CIT2-GFP expression in yeast, primary screen, S. cerevisiae, GFP fusion, multiplex flow cytometry (AID 1870;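 active = percent response above a set limit, the screen-wide mean plus 3 SD, cut at about 130% in these data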;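 also: barcoded CIT2-GFP strain pooled with four other GFP strains with rapamycin as positive control; median GFP fluorescence per well over plate mean of DMSO wells so 100% = DMSO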); details: 3 h, at 10 µM, stronger effect = higher value
[4] = modulators of LAP4-GFP expression in yeast, primary screen, S. cerevisiae, multiplex flow cytometry (AID 1873;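 active = GFP signal, as percent of the solvent control, above the screen mean plus 3 SD, about 149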); details: 3 h, at 10 µM, stronger effect = higher value
[5] = modulators of AGP1-GFP expression in yeast TOR pathway, primary screen, cell-based, multiplex flow cytometry, S. cerevisiae (AID 1887;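 active = GFP signal above the screen-wide mean plus 3 SD, that is over about 124.5% of the solvent control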;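 also: AGP1-GFP fusion strain of S. cerevisiae within a five-strain barcoded multiplex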); details: 3 h, at 10 µM, stronger effect = higher value
[6] = inhibitors of CD8+ T cell-vesicle binding, pilot screen, LFA-1/ICAM-1 modulator project, MLPCN validation set, flow cytometry (AID 2523;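 active = response below a set limit, under 55% cells CD8-positive and vesicle-bound, and CD8 cells' 90th-percentile brightness under 279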;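 as to vesicle binding response: mean PE anti-B7-1 fluorescence of CD8+ cells relative to row control; 100% = QL9-loaded vesicles with DMSO vehicle in the same plate row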); details: 2C mouse CD8+ T cells, at 7 µM, stronger effect = lower value; double positive events: measured here: CD8+/vesicle+ event percentage
[7] = target: Integrin beta-1 (Homo sapiens) + Integrin alpha-4 (Homo sapiens) (UniProt P13612+P05556); test: inhibition of HUTS-21 binding to VLA-4, pilot screen, VLA-4 allosteric modulator project, U937 cells, HUTS-21 mAb, flow cytometry, validation set (AID 2674;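 active = inhibition above 50%, about 3 SD of the validation set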;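 also: antibody binding induced by the VLA-4 ligand LDV present at three times its Kd; 0% = LDV ligand with antibody and no compound and 100% = antibody without LDV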); details: HUTS-21 LIBS mAb binding, at 6.7 µM, stronger effect = higher value, binding induced by LDV ligand
Chain of Integrin beta-1 (Homo sapiens) + Integrin alpha-4 (Homo sapiens) (P05556 whole entry, looked up): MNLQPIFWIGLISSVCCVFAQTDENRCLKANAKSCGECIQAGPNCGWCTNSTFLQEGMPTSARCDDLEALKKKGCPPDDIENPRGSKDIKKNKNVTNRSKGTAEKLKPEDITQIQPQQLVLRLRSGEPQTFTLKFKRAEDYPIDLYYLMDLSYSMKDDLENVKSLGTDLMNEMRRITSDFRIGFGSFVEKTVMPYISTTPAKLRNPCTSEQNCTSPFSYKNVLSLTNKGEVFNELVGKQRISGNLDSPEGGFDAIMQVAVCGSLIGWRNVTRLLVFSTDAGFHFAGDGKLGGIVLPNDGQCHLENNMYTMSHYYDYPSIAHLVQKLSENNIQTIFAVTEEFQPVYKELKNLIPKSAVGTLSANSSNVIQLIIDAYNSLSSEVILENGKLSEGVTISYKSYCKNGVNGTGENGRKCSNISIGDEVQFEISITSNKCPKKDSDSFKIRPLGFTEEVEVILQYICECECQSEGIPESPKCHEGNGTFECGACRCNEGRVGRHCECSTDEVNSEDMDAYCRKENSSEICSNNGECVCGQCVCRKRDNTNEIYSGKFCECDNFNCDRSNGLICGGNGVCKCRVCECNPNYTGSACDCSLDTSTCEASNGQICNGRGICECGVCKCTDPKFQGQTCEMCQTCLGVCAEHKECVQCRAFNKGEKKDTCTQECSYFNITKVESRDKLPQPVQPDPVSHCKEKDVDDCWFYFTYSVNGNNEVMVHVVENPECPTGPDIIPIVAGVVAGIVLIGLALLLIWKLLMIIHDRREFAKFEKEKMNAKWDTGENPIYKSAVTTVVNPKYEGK
Chain of Integrin beta-1 (Homo sapiens) + Integrin alpha-4 (Homo sapiens) (P13612 whole entry, looked up): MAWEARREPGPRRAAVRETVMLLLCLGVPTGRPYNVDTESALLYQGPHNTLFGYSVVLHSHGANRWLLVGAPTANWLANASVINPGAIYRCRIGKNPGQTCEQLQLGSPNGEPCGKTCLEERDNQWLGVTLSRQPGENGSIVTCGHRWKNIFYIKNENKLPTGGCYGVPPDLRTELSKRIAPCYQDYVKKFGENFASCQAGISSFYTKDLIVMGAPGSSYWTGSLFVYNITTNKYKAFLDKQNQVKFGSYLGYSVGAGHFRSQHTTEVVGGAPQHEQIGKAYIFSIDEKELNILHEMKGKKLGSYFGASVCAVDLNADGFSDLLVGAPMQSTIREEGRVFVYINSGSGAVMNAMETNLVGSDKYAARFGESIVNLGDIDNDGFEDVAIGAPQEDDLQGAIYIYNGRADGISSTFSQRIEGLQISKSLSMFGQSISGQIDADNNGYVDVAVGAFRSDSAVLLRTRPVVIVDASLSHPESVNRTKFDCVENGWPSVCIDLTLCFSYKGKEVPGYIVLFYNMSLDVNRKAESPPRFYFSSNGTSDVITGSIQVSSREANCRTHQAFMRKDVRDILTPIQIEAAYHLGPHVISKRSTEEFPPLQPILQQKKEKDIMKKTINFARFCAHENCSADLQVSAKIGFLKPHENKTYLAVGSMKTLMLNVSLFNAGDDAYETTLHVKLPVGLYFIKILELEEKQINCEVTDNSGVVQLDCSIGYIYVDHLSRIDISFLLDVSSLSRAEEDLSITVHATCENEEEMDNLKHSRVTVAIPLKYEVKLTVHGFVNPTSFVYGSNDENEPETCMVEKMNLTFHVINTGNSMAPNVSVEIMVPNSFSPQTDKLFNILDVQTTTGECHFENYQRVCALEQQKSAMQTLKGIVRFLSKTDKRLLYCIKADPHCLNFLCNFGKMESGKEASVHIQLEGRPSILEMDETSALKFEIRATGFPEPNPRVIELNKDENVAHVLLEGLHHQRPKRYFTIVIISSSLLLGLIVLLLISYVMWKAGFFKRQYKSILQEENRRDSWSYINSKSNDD

[8] = superoxide lowering in aged yeast cells, pilot screen, validation compound set (AID 2706;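 active = superoxide response below 65% of plate, a cut near 3 SD across the whole screen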;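 also: yeast exposed to compound for one week at 30 degrees C before staining; 100% = mean of all compound wells on the same plate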); details: S. cerevisiae aging, superoxide DHE fluorescence; at 10 µM, stronger effect = lower value
[9] = target: Beta-adrenergic receptor kinase 1 (Homo sapiens) (UniProt P25098); test: GRK2 binders displacing RNA aptamer, biochemical, validation, human GRK2, bead flow cytometry (AID 488806;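 active = aptamer binding inhibition above 30%, about 3 SD of noise from non-fluorescent compounds; inactive = inhibition at or below 30%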); details: bead-bound GRK2, FAM-aptamer displacement, at 10 µM, stronger effect = higher value
Chain of Beta-adrenergic receptor kinase 1 (Homo sapiens) (P25098 whole entry, looked up): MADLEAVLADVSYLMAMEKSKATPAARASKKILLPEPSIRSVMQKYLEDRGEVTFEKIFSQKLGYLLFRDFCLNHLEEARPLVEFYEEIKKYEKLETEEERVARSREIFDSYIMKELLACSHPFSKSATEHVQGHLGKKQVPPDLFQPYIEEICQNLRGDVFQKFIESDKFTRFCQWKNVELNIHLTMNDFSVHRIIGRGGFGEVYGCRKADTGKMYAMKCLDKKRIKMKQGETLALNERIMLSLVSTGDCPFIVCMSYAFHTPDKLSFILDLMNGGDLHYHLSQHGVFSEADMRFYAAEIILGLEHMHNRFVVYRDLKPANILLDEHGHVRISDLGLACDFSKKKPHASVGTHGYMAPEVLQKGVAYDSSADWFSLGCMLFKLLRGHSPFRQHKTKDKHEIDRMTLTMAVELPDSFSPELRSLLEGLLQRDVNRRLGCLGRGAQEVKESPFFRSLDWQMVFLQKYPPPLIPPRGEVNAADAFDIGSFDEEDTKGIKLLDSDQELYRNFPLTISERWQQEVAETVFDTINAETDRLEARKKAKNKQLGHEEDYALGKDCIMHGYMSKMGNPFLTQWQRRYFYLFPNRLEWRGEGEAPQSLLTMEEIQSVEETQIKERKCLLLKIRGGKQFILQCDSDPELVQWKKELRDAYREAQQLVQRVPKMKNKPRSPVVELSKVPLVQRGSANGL

[10] = target: Beta-2 adrenergic receptor (Homo sapiens) (UniProt P07550); test: beta2AR agonists driving receptor internalization, pilot screen, cell-based, FAP fluorogen, flow cytometry, validation set (AID 504459;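 active = percent response above 42, roughly 3 SD of non-fluorescent test compounds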;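 also: agonist-driven loss of surface beta2AR via internalization measured by FAP dye flow cytometry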); details: Am2.2-beta2AR cells, FAP surface receptor flow cytometry; at 10 µM; stronger effect = higher value
Chain of Beta-2 adrenergic receptor (Homo sapiens) (P07550 whole entry, looked up): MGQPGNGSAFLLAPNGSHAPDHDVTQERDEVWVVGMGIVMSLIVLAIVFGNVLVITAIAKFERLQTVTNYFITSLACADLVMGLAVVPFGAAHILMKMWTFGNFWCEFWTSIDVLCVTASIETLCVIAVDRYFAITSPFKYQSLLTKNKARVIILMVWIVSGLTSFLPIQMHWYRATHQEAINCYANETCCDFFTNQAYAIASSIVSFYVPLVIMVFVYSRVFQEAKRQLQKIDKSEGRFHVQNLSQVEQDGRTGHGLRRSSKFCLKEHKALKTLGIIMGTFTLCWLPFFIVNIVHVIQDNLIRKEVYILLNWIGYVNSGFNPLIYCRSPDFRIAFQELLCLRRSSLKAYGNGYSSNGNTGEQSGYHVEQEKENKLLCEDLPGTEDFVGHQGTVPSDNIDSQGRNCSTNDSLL

[11] = target: AP-2 complex subunit beta (Homo sapiens) (UniProt P63010); test: inhibitors of arrestin peptide binding to AP2, pilot screen, biochemical, validation set, GST-AP2 beads, flow cytometry (AID 504541;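 active = inhibition above 54%, about 3 SD of non-fluorescent compounds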;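 also: AP2 carries R879A mutation and is captured from E. coli lysate; bead-bound FITC arrestin peptide fluorescence measuring arrestin peptide binding to AP2; 0% = DMSO wells and 100% = excess unlabeled arrestin peptide control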); details: FITC arrestin peptide, at 10 µM, stronger effect = higher value, AP2 beta2 appendage fragment, R879A mutant
Chain of AP-2 complex subunit beta (Homo sapiens) (P63010 whole entry, looked up, the tested form may be a part, one chain of several): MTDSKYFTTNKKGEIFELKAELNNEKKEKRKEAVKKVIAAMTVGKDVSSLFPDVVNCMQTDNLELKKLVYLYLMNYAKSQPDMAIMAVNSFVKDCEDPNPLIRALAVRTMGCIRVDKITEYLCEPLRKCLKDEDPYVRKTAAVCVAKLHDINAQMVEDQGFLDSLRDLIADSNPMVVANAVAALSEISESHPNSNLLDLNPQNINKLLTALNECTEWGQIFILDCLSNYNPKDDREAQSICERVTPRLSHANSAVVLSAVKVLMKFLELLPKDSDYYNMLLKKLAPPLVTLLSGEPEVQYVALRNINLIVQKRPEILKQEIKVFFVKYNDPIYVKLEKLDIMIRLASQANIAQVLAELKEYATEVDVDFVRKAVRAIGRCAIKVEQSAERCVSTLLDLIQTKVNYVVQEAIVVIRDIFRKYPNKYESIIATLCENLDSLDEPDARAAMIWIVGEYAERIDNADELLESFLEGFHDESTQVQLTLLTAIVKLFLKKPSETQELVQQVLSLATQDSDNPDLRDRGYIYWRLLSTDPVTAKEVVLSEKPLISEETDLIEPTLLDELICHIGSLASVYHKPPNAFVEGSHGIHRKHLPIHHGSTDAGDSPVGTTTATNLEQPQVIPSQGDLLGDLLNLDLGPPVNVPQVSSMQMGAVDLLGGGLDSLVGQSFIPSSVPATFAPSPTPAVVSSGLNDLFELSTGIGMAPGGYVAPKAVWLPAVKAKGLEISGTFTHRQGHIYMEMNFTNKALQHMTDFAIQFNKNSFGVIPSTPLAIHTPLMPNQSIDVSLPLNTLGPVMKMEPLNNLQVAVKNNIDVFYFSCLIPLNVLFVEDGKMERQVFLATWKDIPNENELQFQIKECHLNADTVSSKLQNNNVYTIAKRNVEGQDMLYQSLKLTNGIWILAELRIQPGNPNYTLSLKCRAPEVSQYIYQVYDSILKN

[12] = yeast V-ATPase proton transport modulators, S. cerevisiae, pHLuorin, HTS validation (AID 504600; in the data active = response above about 15%;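 also: plate controls were DMSO for no effect and reference compound for full effect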); details: S. cerevisiae pHLuorin cytosolic pH, at 10 µM, stronger effect = higher value
[13] = test system: anti-desmoglein-3 scFv antibody binding to human DSG3; test: inhibitors of anti-DSG3 scFv binding to DSG3, pilot screen, biochemical, validation compound set, bead-based, flow cytometry (AID 588368;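 active = binding below the plate cutoff, the plate median minus 3 SD, with a reading above zero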;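 also: signal is the median channel fluorescence of bead-bound GFP antibody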); details: Protein G beads, DSG3-Fc, scFv-GFP binding, at 10 µM, stronger effect = lower value
[14] = inhibitors of fungal efflux pumps CDR1, CDR2, MDR1, pilot screen, validation compound set, multiplex, phenotypic (AID 588506;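 active = efflux inhibition above 0.42, the validation set average plus 4 SD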;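 also: Nile Red retained in cells so higher fluorescence means more efflux inhibition; 0 = negative control wells and 1 = enniatin B 25 µM full block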); details: S. cerevisiae pump-expressing triplex, Nile Red efflux flow cytometry; at 10 µM; stronger effect = higher value; the pumps come from Candida albicans
[15] = target: ATP-binding cassette sub-family B member 6 (Homo sapiens) (UniProt Q9NP58); test: ABCB6 transporter inhibitors, pilot screen, K562-ABCB6 cells, flow cytometry, validation set (AID 588550); details: K562-ABCB6 porphyrin accumulation, 1 h, at 10 µM, stronger effect = higher value;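 also: 0% = DMSO wells and 100% = benzethonium chloride 70 µM positive control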
Chain of ATP-binding cassette sub-family B member 6 (Homo sapiens) (Q9NP58 whole entry, looked up): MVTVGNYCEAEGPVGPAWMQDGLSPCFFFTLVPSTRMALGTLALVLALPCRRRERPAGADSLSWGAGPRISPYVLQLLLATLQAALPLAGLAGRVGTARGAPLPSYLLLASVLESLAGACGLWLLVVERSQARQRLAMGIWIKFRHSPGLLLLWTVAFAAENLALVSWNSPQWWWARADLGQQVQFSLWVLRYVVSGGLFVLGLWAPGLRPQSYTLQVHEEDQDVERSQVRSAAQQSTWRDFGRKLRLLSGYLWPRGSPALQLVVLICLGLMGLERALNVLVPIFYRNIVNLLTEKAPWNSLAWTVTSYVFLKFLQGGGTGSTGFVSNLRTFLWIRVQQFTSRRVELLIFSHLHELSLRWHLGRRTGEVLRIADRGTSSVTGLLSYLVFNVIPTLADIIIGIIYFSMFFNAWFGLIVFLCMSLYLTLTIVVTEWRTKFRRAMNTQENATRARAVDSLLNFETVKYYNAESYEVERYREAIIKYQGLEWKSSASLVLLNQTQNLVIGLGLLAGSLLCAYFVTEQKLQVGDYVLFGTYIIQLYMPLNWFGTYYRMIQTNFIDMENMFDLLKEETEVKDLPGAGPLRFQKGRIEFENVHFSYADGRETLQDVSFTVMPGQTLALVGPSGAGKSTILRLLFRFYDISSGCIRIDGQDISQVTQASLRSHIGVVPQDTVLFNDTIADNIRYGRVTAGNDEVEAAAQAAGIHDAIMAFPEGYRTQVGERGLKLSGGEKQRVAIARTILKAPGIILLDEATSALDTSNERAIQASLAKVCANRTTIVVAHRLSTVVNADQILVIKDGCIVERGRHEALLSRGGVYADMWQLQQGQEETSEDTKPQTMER

[16] = promoters of myeloid differentiation in arrested cells, primary screen, cell-based, GFP/MAC1 double positive, flow cytometry, validation set (AID 588685;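 active = differentiation response of at least 50%, scaled between solvent and reference control, from cells with both markers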;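 also: compound exposure lasts four days before antibody staining and flow analysis; 0% = DMSO wells and 100% = 5 µM fulvestrant positive control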); details: ER-HoxA9 marrow cells, stronger effect = higher value, normalized: vehicle 0, fulvestrant 100

CCCCOc1ccc(OCCCN2CCOCC2)cc1
inactive: percent of DMSO control GFP [1] 86.5% | GFP response vs DMSO [2] 136% | percent response of DMSO control [3] 104% | GFP response vs DMSO [4] 86.9% | GFP response, % of DMSO [5] 95.9% | inhibition [7] 11.3% | superoxide response (% of plate) [8] 112% | aptamer binding inhibition [9] 3% | response [10] -8.98% | inhibition [11] -2.38% | response [12] 1.62% | binding (% of control) [13] 106% | efflux inhibition (fraction of control) [14] -0.06 | inhibition [15] 11% | differentiation response [16] 4.91%
56%: double positive events [6]

NS(=O)(=O)c1cc2c(cc1Cl)NC(CSCc1ccccc1)=NS2(=O)=O
inactive: percent of DMSO control GFP [1] 97% | GFP response vs DMSO [2] 119% | percent response of DMSO control [3] 118% | GFP response vs DMSO [4] 84.2% | inhibition [7] -6.15% | superoxide response (% of plate) [8] 95.7% | aptamer binding inhibition [9] 2% | response [10] 5.55% | inhibition [11] -7.6% | response [12] 0.08% | binding (% of control) [13] 103% | efflux inhibition (fraction of control) [14] -0.24 | inhibition [15] 3% | differentiation response [16] 13.9%
40.1%: double positive events [6]
active: vesicle binding response [6] 27.2%

CCOC(=O)c1c(C)oc2cc(Br)c(OC(C)C(=O)OCC)cc12 (stereo not given)
60.7%: double positive events [6]
inactive: percent of DMSO control GFP [1] 95% | GFP response vs DMSO [2] 119% | percent response of DMSO control [3] 102% | GFP response vs DMSO [4] 84.7% | vesicle binding response [6] 238% | inhibition [7] 2.58% | superoxide response (% of plate) [8] 93% | aptamer binding inhibition [9] 7% | response [10] 4% | inhibition [11] 1.62% | response [12] -3.94% | binding (% of control) [13] 101% | efflux inhibition (fraction of control) [14] -0.31 | inhibition [15] 12% | differentiation response [16] -1.64%

C[N+](C)(C)CCOP(=O)(O)OP(=O)([O-])OC[C@H]1O[C@@H](n2ccc(N)nc2=O)[C@H](O)[C@@H]1O
inactive: percent of DMSO control GFP [1] 101% | GFP response vs DMSO [2] 113% | percent response of DMSO control [3] 112% | GFP response vs DMSO [4] 82% | GFP response, % of DMSO [5] 102% | inhibition [7] -12.9% | superoxide response (% of plate) [8] 89.1% | aptamer binding inhibition [9] 2% | response [10] 3.17% | inhibition [11] -4.05% | response [12] -1.87% | binding (% of control) [13] 101% | efflux inhibition (fraction of control) [14] -0.17 | inhibition [15] 10% | differentiation response [16] -7.37%
68.8%: double positive events [6]

Cc1cccc(C)c1NS(=O)(=O)c1ccc(NC(=O)c2ccc(Cl)c([N+](=O)[O-])c2)cc1
62.8%: double positive events [6]
inactive: percent of DMSO control GFP [1] 97.7% | GFP response vs DMSO [2] 110% | percent response of DMSO control [3] 116% | GFP response vs DMSO [4] 72.6% | vesicle binding response [6] 163% | inhibition [7] 9.37% | superoxide response (% of plate) [8] 103% | aptamer binding inhibition [9] 0% | response [10] -4.38% | inhibition [11] 4.81% | response [12] 13% | binding (% of control) [13] 100% | efflux inhibition (fraction of control) [14] -0.2 | inhibition [15] 9% | differentiation response [16] 13.1%

Source: PubChem BioAssay
